Inconclusive results are not listed. The source made the active and inactive calls. Calls follow the shape of the dose curve; as a rule, active = well fitted inhibition curve with a large enough effect; inconclusive = small, poorly fitted or top-dose-only effect; inactive = flat fitted curve, though single readings scatter.
Tests used:
[1] = tested on: JCK; assay: qHTS profiling for inhibitors of Plasmodium falciparum proliferation (AID 504749); also: potency is read from the fitted curve at half-maximal effect; settings: P. falciparum in erythrocytes, SYBR Green DNA, 72 h; series mostly up to 28.7 µM
Method in brief: (§1)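 Parasite proliferation within erythrocytes, 72 h exposure. Endpoint: SYBR Green I fluorescence after overnight lysis at room temperature. Controls: 0.29 uM artemisinin, DMSO.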

[2] = tested on: N140; assay: as above; settings: P. falciparum in erythrocytes, SYBR Green DNA, 72 h; series mostly up to 28.7 µM
Method in brief: as §1

[3] = tested on: P93_24; assay: as above; settings: P. falciparum in erythrocytes, SYBR Green DNA, 72 h; series mostly up to 28.7 µM
Method in brief: as §1

[4] = tested on: P94_40; assay: as above; settings: P. falciparum in erythrocytes, SYBR Green DNA, 72 h; series mostly up to 28.7 µM
Method in brief: as §1

[5] = tested on: PAD; assay: as above; settings: P. falciparum in erythrocytes, SYBR Green DNA, 72 h; series mostly up to 28.7 µM
Method in brief: as §1

[6] = tested on: PC15; assay: as above; settings: P. falciparum in erythrocytes, SYBR Green DNA, 72 h; series mostly up to 28.7 µM
Method in brief: as §1

[7] = tested on: PC26; assay: as above; settings: P. falciparum in erythrocytes, SYBR Green DNA, 72 h; series mostly up to 28.7 µM
Method in brief: as §1

[8] = tested on: PC49; assay: as above; settings: P. falciparum in erythrocytes, SYBR Green DNA, 72 h; series mostly up to 28.7 µM
Method in brief: as §1

[9] = tested on: SC27B; assay: as above; settings: P. falciparum in erythrocytes, SYBR Green DNA, 72 h; series mostly up to 28.7 µM
Method in brief: as §1

[10] = tested on: TAB109; assay: as above; settings: P. falciparum in erythrocytes, SYBR Green DNA, 72 h; series mostly up to 28.7 µM
Method in brief: as §1

[11] = tested on: TAB113; assay: as above; settings: P. falciparum in erythrocytes, SYBR Green DNA, 72 h; series mostly up to 28.7 µM
Method in brief: as §1

[12] = tested on: TAB165; assay: as above; settings: P. falciparum in erythrocytes, SYBR Green DNA, 72 h; series mostly up to 28.7 µM
Method in brief: as §1

[13] = tested on: W2; assay: as above; settings: P. falciparum in erythrocytes, SYBR Green DNA, 72 h; series mostly up to 28.7 µM
Method in brief: as §1

[14] = tested on: CRL-7250; assay: Cytotoxic Profiling of Annotated Libraries Using Quantitative High-Throughput Screening (AID 1296008); settings: Five cell lines viability, CellTiter-Glo ATP luminescence, 48-72 h; hits give low values; as to max response: % is scaled to controls: 0 for no effect and ±100 for the full control effect
Method in brief: (§2)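 Compounds were pin-transferred onto cells and incubated 48 or 72 hr at 37 degree Celsius, 95% humidity. CellTiter-Glo was added, plates sat 10 min at room temperature, then ATP-coupled luminescence was imaged as the viability read-out.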

[15] = tested on: HEK293; assay: as above; settings: Five cell lines viability, CellTiter-Glo ATP luminescence, 48-72 h; hits give low values
Method in brief: as §2

[16] = tested on: HaCat; assay: as above; settings: Five cell lines viability, CellTiter-Glo ATP luminescence, 48-72 h; hits give low values
Method in brief: as §2

[17] = tested on: KB-3-1; assay: as above; settings: Five cell lines viability, CellTiter-Glo ATP luminescence, 48-72 h, hits give low values
Method in brief: as §2

[18] = tested on: NIH3T3; assay: as above; settings: Five cell lines viability, CellTiter-Glo ATP luminescence, 48-72 h; hits give low values
Method in brief: as §2

[19] = tested on: HEK293T; assay: qHTS assay to identify novel small-molecules to repurpose for Merkel cell carcinoma treatment (AID 1296009); settings: MCC and control cell lines, CellTiter-Glo viability, 72 h; at 44.8 µM (top of the series) unless noted
Method in brief: (§3)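 qHTS format: cells treated with library compounds in DMSO across 8 (NPC) or 11 (MIPE) concentrations. Readout after 72 hr at 37 degree celsius was CellTiter-Glo luminescence.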

[20] = tested on: HACAT; assay: as above; settings: MCC and control cell lines, CellTiter-Glo viability, 72 h; at 44.8 µM (top of the series) unless noted
Method in brief: as §3
Also: nearly all actives have a fitted effect of over 60% in size.

O=C(Cn1ccnc1[N+](=O)[O-])NCCO
inactive: Potency [1] | Potency [2] | Potency [3] | Potency [4] | Potency [5] | Potency [6] | Potency [7] | Potency [8] | Potency [9] | Potency [10] | Potency [11] | Potency [12] | Potency [13] | max response [14] 1.72% | outcome [15] | max response [16] 0.0021% | max response [17] 0.623% | max response [18] 4.22% | outcome [19]

CC(CN(C)C)C(C)(O)Cc1ccc(Cl)cc1 (stereo not drawn)
active: Potency [13] 2390 nM
inactive: Potency [1] | Potency [5] | Potency [6] | outcome [14] | max response [15] 3.34% | outcome [16] | max response [17] 6.05% | outcome [18] | outcome [20]

O=C1CC[C@@H](C(=O)O)N1
inactive: Potency [1] | Potency [2] | Potency [4] | Potency [5] | Potency [6] | Potency [7] | Potency [8] | Potency [9] | Potency [10] | Potency [11] | Potency [12] | max response [14] 1.58% | outcome [15] | max response [16] 4.13% | max response [17] 18.1% | max response [18] 0.792% | outcome [19]

COc1cc(O)cc(O)c1
inactive: Potency [1] | Potency [2] | Potency [3] | Potency [4] | Potency [5] | Potency [6] | Potency [7] | Potency [8] | Potency [9] | Potency [10] | Potency [11] | Potency [12] | outcome [14] | outcome [15] | max response [16] -8.13% | max response [17] -4.6% | max response [18] -7.04% | outcome [19]

COc1ccc(O)cc1
inactive: Potency [1] | Potency [2] | Potency [3] | Potency [4] | Potency [5] | Potency [6] | Potency [7] | Potency [8] | Potency [9] | Potency [10] | Potency [11] | Potency [12] | Potency [13] | max response [14] -3.8% | outcome [15] | max response [16] -9.9% | max response [17] -0.988% | max response [18] -13.1% | outcome [19]

Cc1cc(C)c(NC(=O)CN(CC(=O)O)CC(=O)O)c(C)c1Br
inactive: Potency [1] | Potency [6] | Potency [7] | Potency [8] | Potency [13] | max response [14] -2.84% | max response [15] -7.54% | outcome [16] | max response [17] 14.1% | max response [18] -1.07% | outcome [20]

Cc1ccsc1C(=CCCN1CCC[C@@H](C(=O)O)C1)c1sccc1C
inactive: Potency [1] | Potency [2] | Potency [3] | Potency [4] | Potency [5] | Potency [6] | Potency [7] | Potency [8] | Potency [9] | Potency [10] | Potency [11] | Potency [12] | Potency [13] | max response [14] -7.41% | outcome [15] | max response [16] 3.8% | max response [17] 3.88% | max response [18] -5% | outcome [19]

Cc1cc(NC(=O)C2=C(O)c3ccccc3S(=O)(=O)N2C)no1
inactive: Potency [1] | Potency [2] | Potency [3] | Potency [4] | Potency [5] | Potency [6] | Potency [7] | Potency [8] | Potency [9] | Potency [10] | Potency [11] | Potency [12] | max response [14] -9.44% | outcome [15] | max response [16] 1.12% | max response [17] -4.98% | max response [18] -3.38% | outcome [19]

NC(=O)c1ccc([N+](=O)[O-])cc1Cl
inactive: Potency [1] | Potency [4] | Potency [8] | Potency [9] | max response [14] 3.21% | max response [15] -0.167% | max response [16] -15.2% | max response [17] 1.89% | outcome [18]

O=C1c2ccccc2S(=O)(=O)N1CCCCN1CCN(c2ncccn2)CC1
inactive: Potency [1] | Potency [2] | Potency [3] | Potency [4] | Potency [5] | Potency [6] | Potency [7] | Potency [8] | Potency [9] | Potency [10] | Potency [11] | Potency [12] | max response [14] -12.2% | max response [15] -4.06% | max response [16] -10.1% | max response [17] -5.25% | outcome [18]

CCCC(O)C(CC)CO (stereo not drawn)
inactive: Potency [1] | Potency [2] | Potency [3] | Potency [4] | Potency [5] | Potency [6] | Potency [7] | Potency [8] | Potency [9] | Potency [10] | Potency [11] | Potency [12] | Potency [13] | max response [14] -3.08% | max response [15] -1.45% | max response [16] -9.38% | max response [17] 9.23% | outcome [18]

Cc1[nH]c(C)c(Cl)c(=O)c1Cl
inactive: Potency [1] | Potency [2] | Potency [3] | Potency [4] | Potency [5] | Potency [8] | Potency [9] | Potency [10] | Potency [11] | outcome [14] | max response [15] -10% | max response [16] -2.26% | max response [17] -14.2% | max response [18] -10.7%

CC(C)CCOC(=O)c1ccc(N(C)C)cc1
inactive: Potency [1] | Potency [3] | Potency [4] | Potency [5] | Potency [6] | Potency [7] | Potency [8] | Potency [9] | Potency [10] | Potency [11] | Potency [12] | Potency [13] | max response [14] -21% | max response [15] -23.8% | max response [16] -5.98% | max response [17] 11.7% | max response [18] -25.1%

CN(C(=O)c1c(O)c2ccccc2n(C)c1=O)c1ccccc1
inactive: Potency [1] | Potency [2] | Potency [3] | Potency [4] | Potency [5] | Potency [6] | Potency [7] | Potency [8] | Potency [9] | Potency [10] | Potency [12] | Potency [13] | max response [14] 0.215% | max response [15] -2.97% | max response [16] -1.18% | max response [17] 9.88% | outcome [18]
